The results in this text go back to paper PMC4336329 (PLoS ONE, 2015).

The whole screen tested about 310,000 compounds, of which about 2,200 (0.71%) showed an effect of 50% or more. Effects have a minus sign here. The sample holds strong results, similar compounds and a random draw of the others, so the mix is not that of the screen.

The target in this experiment is human ether-à-go-go-related gene (hERG) potassium channel (human, UniProt Q12809). In words: primary screen, population patch clamp on CHO cells stably expressing hERG; higher = less effect of the substance.
Chain of human ether-à-go-go-related gene (hERG) potassium channel (Q12809 whole entry, looked up): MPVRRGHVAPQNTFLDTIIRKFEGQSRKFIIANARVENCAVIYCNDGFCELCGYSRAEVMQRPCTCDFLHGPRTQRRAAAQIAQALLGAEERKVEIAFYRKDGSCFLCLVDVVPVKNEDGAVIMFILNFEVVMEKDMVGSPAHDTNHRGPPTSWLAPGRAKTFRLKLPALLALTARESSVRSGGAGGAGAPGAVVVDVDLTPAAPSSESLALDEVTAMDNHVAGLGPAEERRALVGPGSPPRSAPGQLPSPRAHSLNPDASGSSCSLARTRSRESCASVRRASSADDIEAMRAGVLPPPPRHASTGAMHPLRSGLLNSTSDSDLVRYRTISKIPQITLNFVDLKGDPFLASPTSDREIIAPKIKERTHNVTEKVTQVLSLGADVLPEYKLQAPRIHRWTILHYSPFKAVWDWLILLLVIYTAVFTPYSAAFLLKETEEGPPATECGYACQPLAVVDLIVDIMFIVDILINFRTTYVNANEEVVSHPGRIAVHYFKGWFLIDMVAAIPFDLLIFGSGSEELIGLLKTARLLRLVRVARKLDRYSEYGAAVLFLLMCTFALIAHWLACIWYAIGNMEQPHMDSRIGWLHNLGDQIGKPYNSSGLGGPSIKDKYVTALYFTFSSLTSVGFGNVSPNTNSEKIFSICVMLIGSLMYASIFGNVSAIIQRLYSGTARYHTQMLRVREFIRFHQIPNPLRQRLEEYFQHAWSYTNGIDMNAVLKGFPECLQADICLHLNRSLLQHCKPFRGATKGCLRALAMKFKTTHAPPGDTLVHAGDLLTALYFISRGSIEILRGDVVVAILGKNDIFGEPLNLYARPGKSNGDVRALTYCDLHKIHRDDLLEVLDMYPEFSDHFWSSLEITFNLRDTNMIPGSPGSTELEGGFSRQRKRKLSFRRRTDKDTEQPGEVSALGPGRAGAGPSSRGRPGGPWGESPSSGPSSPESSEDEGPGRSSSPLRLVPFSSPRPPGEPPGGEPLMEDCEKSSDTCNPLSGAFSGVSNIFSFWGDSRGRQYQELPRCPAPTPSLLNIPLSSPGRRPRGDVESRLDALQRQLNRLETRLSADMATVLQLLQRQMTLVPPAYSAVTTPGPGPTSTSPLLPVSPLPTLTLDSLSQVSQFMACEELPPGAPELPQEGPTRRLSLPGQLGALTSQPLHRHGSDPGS
For `CCn1cc(CN2CCC(C(=O)Nc3cccc(-c4cccc(F)c4)c3)CC2)cn1`, the “hERG current change (%, negative = inhibition) at 1uM” value came to -29.2%.
The result for `NC(=O)CSc1nnc(CNc2ccc(F)cc2)n1CC1CCCO1` (stereo not shown) reads -1.77%; that for `CCOC(=O)CNC(=O)/C(=C\c1ccc(F)cc1)NC(=O)c1ccccc1`, -11.7%; that for `O=c1[nH]c(CN2CCN(S(=O)(=O)/C=C/c3ccccc3)CC2)nc2ccccc12`, -18.2%.
The result for `COCCN1CC(=O)N2C(c3cccc(C)c3)c3[nH]c4ccccc4c3C[C@H]2C1=O` (stereo partly shown) reads 1.07%; that for `CCN(CC)C(=O)CC(c1ccc2c(c1)OCO2)c1c(O)cc(OC)cc1OC` (stereo not shown), 5.47%.
The result for `O=C(CCN1CCOCC1)NCC(=O)Nc1ccc(Br)cc1C(=O)c1ccccc1` reads -17.6%; that for `Cl.Oc1ccc2c3c1O[C@H]1c4[nH]c5ccccc5c4C[C@@]4(O)[C@@H](C2)N(CC2CC2)CC[C@]314`, -29.7%; that for `Cl.N=c1n(CCN2CCCCC2)c2ccccc2n1CC(O)c1cccc(Br)c1` (stereo not shown), -41.7%.
Take `COc1ccc(-c2cc(C(F)(F)F)n3nc(C(=O)N4CCCCC4)cc3n2)cc1`: the “hERG current change (%, negative = inhibition) at 1uM” value was 4.13%.
The result for `CCSc1nc2sc3c(c2c(=O)[nH]1)CC(C)(CC)OC3` (stereo not shown) reads 18.7%; that for `C[C@]1(C(=O)NCCc2c[nH]c3ccccc23)C=C[C@@H](Cc2ccccc2)N1C(=O)c1ccccc1`, 7.98%; that for `CCN1CCc2c(C#N)c(N3CCCCC3)nc(N3CCOCC3)c2C1`, 12.1%.
As to `CCn1c(C)[n+](CC)c2ccc(C(=O)N(C)c3ccccc3)cc21.[I-]`, the “hERG current change (%, negative = inhibition) at 1uM” value is on record as 25.5%.
For `COC(=O)c1ccccc1C(=O)N(Cc1cccnc1)CC1CCCN(C2CCCCC2)C1` (stereo not shown), the “hERG current change (%, negative = inhibition) at 1uM” value came out at -7.49%.
The result for `COc1ccc(S(=O)(=O)N2CCCC(N(C)CCc3ccccc3)C2)cc1OC` (stereo not shown) reads -26.5%; that for `COc1ccccc1NC(=O)CN1CCN(CC(=O)Nc2ccc3c(c2)OCCO3)CC1`, -10.6%.
The result for `COc1cccc(CNC(=O)CCC2CCCN(c3cc(C)nc(N(C)C)n3)C2)c1` (stereo not shown) reads -27.7%.
In the case of `O=C(CN1CCN(Cc2ccccc2)CC1)NCc1ccc(Cl)cc1`, the “hERG current change (%, negative = inhibition) at 1uM” value was -13.4%.
For the compound `C#CC[N+]1(CC#Cc2ccc(C)cc2)CCCCC1.[Br-]`, the “hERG current change (%, negative = inhibition) at 1uM” value turned out to be 2.2%.
The result for `CCC1CCCCN1CCCNC(=O)c1ccc2c(c1)N(Cc1ccc(F)cc1)C(=O)c1ccccc1S2=O` (stereo not shown) reads -13.7%.
The result for `COc1cc(OC)c(CN2CCC(CO)(CCOc3ccccc3)CC2)c(OC)c1` reads -87.7%; that for `Cn1c(SCC(=O)Nc2ccc3c(c2)OCCO3)nnc1-c1ccccn1`, 6.5%.
In the case of `CSCCCN1CCC(n2nccc2NC(=O)CCCc2ccccc2)CC1`, the “hERG current change (%, negative = inhibition) at 1uM” value is reported as -28.5%.
In the case of `Br.COc1cccc(C(=O)CN2C3=NCCCN3c3ccccc32)c1`, the “hERG current change (%, negative = inhibition) at 1uM” value is -61.2%.
Regarding `Br.O=C(CN1C2=NCCN2c2ccccc21)c1ccc2c(c1)OCO2`, the “hERG current change (%, negative = inhibition) at 1uM” value came out at -42.1%.
For `CN(C(=O)c1ccc(S(=O)(=O)N2CCCCC2)cc1)C1CCS(=O)(=O)C1` (stereo not shown), the “hERG current change (%, negative = inhibition) at 1uM” value is reported as -3.22%.
Regarding `CC(=O)c1ccc(-c2ccc(C(=O)NC3CC(C)(C)NC(C)(C)C3)o2)cc1`, the “hERG current change (%, negative = inhibition) at 1uM” value was -71.1%.
The result for `COc1ccc(CN(C)CC(O)COC(c2ccccc2)c2ccccc2)c(OC)c1OC` (stereo not shown) reads -43.6%; that for `Cl.OC(COCC1COc2ccccc2O1)CN1CCN(c2ccccc2F)CC1` (stereo not shown), -19.9%.
For the compound `Cc1ccc(S(=O)(=O)N2CCN(CC(=O)N/N=C\c3ccncc3)CC2)cc1`, the “hERG current change (%, negative = inhibition) at 1uM” value is -26.2%.
Regarding `CCC1(CC)NC(=O)N(CC(=O)Nc2ccc(S(=O)(=O)N3CCOCC3)cc2)C1=O`, the “hERG current change (%, negative = inhibition) at 1uM” value came out at 3.3%.
The result for `CC1CC(=O)Nc2ccccc2N1C(=O)Nc1ccc(F)cc1` (stereo not shown) reads 9.77%.
The result for `O=C(NCC1COc2ccccc2O1)c1ccc(NC(=O)c2ccco2)cc1` (stereo not shown) reads -1.42%.
The result for `CCCCCn1c(=O)[nH]c2cc(C(=O)NCCN3CCOCC3)ccc2c1=O` reads 6.68%.
For the compound `Cc1cccc(NC(=O)c2c(C)nc3ccccn23)c1`, the “hERG current change (%, negative = inhibition) at 1uM” value is recorded as 3.98%.
The result for `COc1ccc(C(=O)NCCCn2ccnc2)cc1[N+](=O)[O-]` reads 3.98%; that for `Clc1ccccc1Cc1noc(CN2CCCCC2CCc2ccccn2)n1` (stereo not shown), -3.35%; that for `CSCCC(=O)N(C)CC1CCN(CCc2cccc(C(F)(F)F)c2)CC1`, -27.3%.
The result for `Cc1ccc(C(=O)N/C(=C\c2ccccc2)C(=O)NCc2ccncc2)cc1` reads -77.1%; that for `CNC(=O)CN(c1cc(C)ccc1C)S(C)(=O)=O`, 2.83%.
The result for `CCOC(=O)C1(CCc2ccccc2)CCN(C(=O)C2CCOCC2)CC1` reads -21.2%; that for `OCC1(CCOc2ccccc2)CCN(Cc2cccn2-c2ncccn2)CC1`, -82.4%.
For the compound `CSc1ccc(CN2CCN(Cc3ccc([N+](=O)[O-])cc3)CC2)cc1.O=C(O)C(=O)O`, the “hERG current change (%, negative = inhibition) at 1uM” value is listed as -70.5%.
`Cc1c(CCOC(=O)CC23CC4CC(CC(C4)C2)C3)sc[n+]1CC(=O)c1ccc(Br)cc1.[Br-]`: the “hERG current change (%, negative = inhibition) at 1uM” value is on record as -63.5%.
Take `COc1ccc(NC(=O)NCCCN2CCC(Cc3ccccc3)CC2)cc1`: the “hERG current change (%, negative = inhibition) at 1uM” value is recorded as -82.2%.
The result for `OCCNc1c2ccccc2nc2ccccc12` reads -3.35%; that for `O=C(CCN1CCN(Cc2ccccc2)CC1)Nc1cccc(Cl)c1`, -45%.
The result for `O=C(c1cc(F)ccc1F)C1CCCN(C(=O)CSc2ccccn2)C1` (stereo not shown) reads -3.1%.
Regarding `CCC(C)n1c(=N)c(C#N)cc2c(=O)n3cc(C)ccc3nc21` (stereo not shown), the “hERG current change (%, negative = inhibition) at 1uM” value is on record as -22%.
The result for `Cc1ccc(C(=O)N/C(=C/c2ccc(-c3cccc([N+](=O)[O-])c3)o2)C(=O)NC(C)(C)C)cc1` reads -0.682%; that for `Cc1cc(N2CCC(C)CC2)nc2ccc(N3C(=O)CCC3=O)cc12`, 9.64%; that for `COc1ccc(N2CCN(Cc3oc(CO)cc(=O)c3O)CC2)cc1`, 2.29%.
The result for `COc1cccc(CNC(=O)CCC2CCCN(c3cc(C)nc(N4CCCC4)n3)C2)c1` (stereo not shown) reads -74%; that for `Cc1ccc(Nc2c3c(nc4ccccc24)CCC3)cc1.Cl`, -57.7%; that for `CC1(C)CC2(CC(c3ccccc3)Oc3cc(O)ccc32)NC(=O)N1` (stereo not shown), 10.8%.
The result for `N#Cc1cccc(NC(=O)c2ccc(S(=O)(=O)N3CCOCC3)cc2)c1` reads 0.709%.
For `Cc1cc(C)n2c(Br)c(CSc3nc4ccccc4o3)nc2n1`, the “hERG current change (%, negative = inhibition) at 1uM” value was -53%.
